From article PMC4336329 (PLoS ONE, 2015) come the findings set out here.

In all, about 310,000 compounds went through this assay and about 14,000 (4.5%) showed an effect of 50% or more. Effects have a minus sign here. The entries come from a sample that favours strong results as a whole.
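Note: peak tail current of the secondary pulse compared with the same well before compound.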

For the assay, the target named is human ether-à-go-go-related gene (hERG) potassium channel (human, UniProt Q12809). As to the kind of experiment: primary screen, population patch clamp on CHO cells stably expressing hERG; higher = less effect of the substance.
Sequence of human ether-à-go-go-related gene (hERG) potassium channel (Q12809 whole entry, looked up): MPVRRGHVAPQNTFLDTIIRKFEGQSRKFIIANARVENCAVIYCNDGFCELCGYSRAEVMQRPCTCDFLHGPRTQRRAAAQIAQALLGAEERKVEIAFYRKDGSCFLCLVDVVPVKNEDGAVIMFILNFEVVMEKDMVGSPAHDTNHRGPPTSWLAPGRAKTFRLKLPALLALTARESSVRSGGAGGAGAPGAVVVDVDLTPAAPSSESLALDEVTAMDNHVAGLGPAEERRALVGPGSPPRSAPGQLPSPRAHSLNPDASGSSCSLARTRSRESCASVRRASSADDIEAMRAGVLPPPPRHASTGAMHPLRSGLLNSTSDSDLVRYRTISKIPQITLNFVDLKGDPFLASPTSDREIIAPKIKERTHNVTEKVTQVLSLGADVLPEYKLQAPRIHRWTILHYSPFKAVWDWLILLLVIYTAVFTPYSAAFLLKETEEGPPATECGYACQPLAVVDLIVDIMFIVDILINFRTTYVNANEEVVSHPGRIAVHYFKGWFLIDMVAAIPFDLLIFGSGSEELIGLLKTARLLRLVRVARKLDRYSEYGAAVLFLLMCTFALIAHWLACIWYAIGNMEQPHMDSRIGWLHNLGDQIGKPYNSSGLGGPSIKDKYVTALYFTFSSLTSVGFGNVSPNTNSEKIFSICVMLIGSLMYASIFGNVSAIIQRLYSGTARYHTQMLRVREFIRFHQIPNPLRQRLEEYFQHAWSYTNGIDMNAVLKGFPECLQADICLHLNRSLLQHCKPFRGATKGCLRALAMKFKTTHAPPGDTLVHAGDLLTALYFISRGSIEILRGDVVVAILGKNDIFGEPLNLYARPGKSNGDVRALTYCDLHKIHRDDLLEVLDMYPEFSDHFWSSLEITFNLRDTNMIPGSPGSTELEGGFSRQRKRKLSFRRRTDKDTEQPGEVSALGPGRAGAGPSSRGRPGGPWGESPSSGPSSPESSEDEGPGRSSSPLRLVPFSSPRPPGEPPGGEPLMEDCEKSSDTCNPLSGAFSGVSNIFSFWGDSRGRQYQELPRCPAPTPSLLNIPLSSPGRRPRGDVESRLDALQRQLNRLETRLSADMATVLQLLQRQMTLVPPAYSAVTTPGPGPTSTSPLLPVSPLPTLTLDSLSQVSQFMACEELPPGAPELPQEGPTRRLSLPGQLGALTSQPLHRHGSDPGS
Regarding `O=C(COc1ccccc1O)Nc1ccccc1Cl`, the “hERG current change (%, negative = inhibition) at 10uM” value is recorded as -4.32%. Under `CC(C)(C)C(=O)Oc1cccc(Nc2ncnc3ccccc23)c1` stands 9.76%.

Turning to `O=C(N/N=C/c1cccc2ccccc12)c1cccs1`, the “hERG current change (%, negative = inhibition) at 10uM” value is recorded as 20.7%. With `COc1cccc(NC(=S)NNC(=O)CCn2cc([N+](=O)[O-])cn2)c1`, the “hERG current change (%, negative = inhibition) at 10uM” value is -2.61%. Under `Cc1cc(Nc2ccc(Cl)cc2)n2nnnc2n1` stands 7.83%. For `O=C(Nc1ccccc1)C1(c2ccccc2)CC1(Cl)Cl` (stereo not shown), the “hERG current change (%, negative = inhibition) at 10uM” value is -18.1%. Consider `Br.c1ccc(-c2cc3n(c2)CCc2ccccc2-3)cc1`, for which the “hERG current change (%, negative = inhibition) at 10uM” value is 4.17%. With `CC(CC(=O)NC1CCCCC1)S(=O)(=O)c1ccc2c(c1)CCN2C(=O)C1CC1` (stereo not shown), the “hERG current change (%, negative = inhibition) at 10uM” value is listed as 28.2%.

For `CCOc1ccc(CN2CCC(C(=O)N3CCN(c4ccccc4F)CC3)CC2)cc1OC.O=C(O)C(=O)O`, the “hERG current change (%, negative = inhibition) at 10uM” value is reported as -64.8%. Take `COc1ccccc1NC(=O)CN1CCN(CC(=O)Nc2ccc(C)c(F)c2)CC1`: the “hERG current change (%, negative = inhibition) at 10uM” value is -70%. Under `CCCCNCc1ccc(OCc2ccc(Cl)nc2)c(OC)c1.Cl` stands -32.7%; under `CCOCCCn1c(SCC(=O)NCc2ccc3c(c2)OCO3)nc2ccccc2c1=O`, -59%. Under `O=C(NCc1ccc(F)cc1)c1cc(-c2ccncc2)nc2ccccc12` stands -64.7%; under `CN(CCCS(=O)(=O)[O-])c1ccc(/C=C/c2ccc3ccccc3[n+]2C)cc1`, 19.6%.

On to `COc1ccc(-c2cc(C(F)(F)F)nc(SCC(=O)NCCCN3CCOCC3)n2)cc1`, for which the “hERG current change (%, negative = inhibition) at 10uM” value is -14%. `Cc1cccc(N(C(=O)c2csnn2)C(C(=O)NCc2ccccc2)c2cccs2)c1` (stereo not shown): the “hERG current change (%, negative = inhibition) at 10uM” value is listed as -9.49%. For the compound `CCN(CC)CCCN(Cc1cc2cc3c(cc2[nH]c1=O)OCO3)C(=S)Nc1ccccc1OC`, the “hERG current change (%, negative = inhibition) at 10uM” value came out at -10.5%.

With `O=C(NC1CCCCC1)c1cc([N+](=O)[O-])ccc1N1CCCC1`, the “hERG current change (%, negative = inhibition) at 10uM” value was -0.526%.

For `Cc1cccc(C)c1NC(=O)C1(C)c2cccc[n+]2CC(=O)N1Cc1cccs1.[I-]` (stereo not shown), the “hERG current change (%, negative = inhibition) at 10uM” value was determined as 6.18%. In the case of `O=C(/C=C/c1ccco1)N1CCN(C/C=C/c2ccccc2)CC1` it was -58.8%.

On to `Cc1[nH]c2ccc(C(=O)OC(C)C(=O)N(C)c3ccccc3)cc2c1C` (stereo not shown), for which the “hERG current change (%, negative = inhibition) at 10uM” value is recorded as 1.13%. Regarding `COc1ccc(NC(C)=O)cc1NC(=O)CSc1nnc(-c2ccccn2)n1C`, the “hERG current change (%, negative = inhibition) at 10uM” value was determined as -7.69%. Under `CCCCCOC(=O)C1=C(C)NC(=O)NC1c1ccc(OC)cc1` (stereo not shown) stands 5.95%.

Take `CCOC(=O)c1ccc(NC(=S)N(CCCN2CCCC(C)C2)Cc2ccco2)cc1` (stereo not shown): the “hERG current change (%, negative = inhibition) at 10uM” value was -70.9%. In the case of `CCc1c(C)nc2ncnn2c1N1CCCC(C(=O)Nc2cc(F)ccc2C)C1` (stereo not shown) it was -40.6%; in that of `Cc1cc(C)cc(N(CC(=O)NCc2cccnc2)S(C)(=O)=O)c1`, -1.95%. For `O=C(c1cc(C2CC2)nn1-c1ccccc1)N1CCN(Cc2c(F)cccc2Cl)CC1`, the “hERG current change (%, negative = inhibition) at 10uM” value was -36.6%.

Consider `CC(C)Cc1ccc(C(C)C(=O)OCC(=O)c2c[nH]c3ccccc23)cc1` (stereo not shown), for which the “hERG current change (%, negative = inhibition) at 10uM” value worked out at 3.98%. Under `CCc1noc(C)c1C(=O)N1CCCSC1=Nc1ccccc1OC` stands -8.77%; under `O=C(NCc1ccco1)C1CCCN(S(=O)(=O)c2ccc(-n3cnnn3)cc2)C1` (stereo not shown), -61.8%; under `Cc1ccc(-c2[nH]nc3c2C(c2cccnc2)C(C#N)=C(N)O3)cc1` (stereo not shown), -7.46%. On to `Cc1nn(-c2ccc(F)cc2)c(C)c1CN1CCN(CCC(C)C)C(CCO)C1` (stereo not shown), for which the “hERG current change (%, negative = inhibition) at 10uM” value is recorded as -36.3%.

Regarding `Cc1cc(C(=O)N/N=C/c2sccc2C)no1`, the “hERG current change (%, negative = inhibition) at 10uM” value was 17.2%. As to `Cc1ccc(C(=O)NCCSC2CCCCC2)cc1S(=O)(=O)Nc1ccccc1`, the “hERG current change (%, negative = inhibition) at 10uM” value was found to be -2.9%.

`Cc1cc2oc(=O)cc(CN3CCN(S(=O)(=O)/C=C/c4ccccc4)CC3)c2cc1C`: the “hERG current change (%, negative = inhibition) at 10uM” value is recorded as 1.24%. In the case of `CS(=O)(=O)Nc1ccc(S(=O)(=O)N2CCCCCC2)cc1` it was -65.4%; in that of `O=C1N/C(=N/S(=O)(=O)c2ccccc2)S/C1=C/c1cccnc1`, 1.74%. As for `Cc1ccccc1S(=O)(=O)Cc1ccc(C(=O)NCCCN2CCCC(C)C2)o1` (stereo not shown), the “hERG current change (%, negative = inhibition) at 10uM” value was -21.1%. As to `COc1ccc(C)cc1S(=O)(=O)N(C)CC(=O)N1CCCC1`, the “hERG current change (%, negative = inhibition) at 10uM” value was 13.2%. In the case of `O=S(=O)(c1ccc(Nc2ccc3c(c2)OCO3)nc1)N1CCOCC1` it was -13.2%; in that of `C/C=C(\C)C(=O)NCCN1C2=NC[C@H](C(C)C)N2C[C@@H]1Cc1ccc(OC)cc1`, -86.6%.

Turning to `CCn1cc(C(=O)N2CCN(c3ccc(OC)cc3)CC2)c2cc(OC)c(OC)cc2c1=O`, the “hERG current change (%, negative = inhibition) at 10uM” value was -33.8%. In the case of `COc1ccc(C(=O)NCc2nnc(SCC(=O)c3ccccc3)n2C)cc1OC` it was -18.2%.
